Assay [1] can be described thus: ATG_PXRE_CIS: Attagene CIS-FACTORIAL HepG2 Assay for human Pregnane X Receptor Element (PXRE) (AID 2282957). As to conditions: HepG2 Attagene CIS-FACTORIAL PXRE reporter, mRNA; actives raise or lower the signal. The method in brief: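 Endogenous transcription factor activity in HepG2 was gauged through induction of reporter mRNA driven by a cis-regulating promoter element, sampled 24 h post-treatment. Activity was fitted in both directions against DMSO negative control.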

A short description of assay [2]: ATG_PPRE_CIS: Attagene CIS-FACTORIAL HepG2 Assay for human Peroxisome Proliferator-activated Response Element (PPRE) (AID 2282958). As to conditions: HepG2 PPRE cis-element reporter, Attagene transcription factor profiling; actives raise or lower the signal. The method in brief:
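Multiplexed reporter transcription units under cis-regulatory promoters were transfected into HepG2 cells to capture endogenous factor activity. A 24 h incubation preceded RNA isolation and fluorescent RT-PCR fragment analysis.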

Assay [3] in a line: ATG_RORE_CIS: Attagene CIS-FACTORIAL HepG2 Assay for human RAR-related Orphan Receptor Element (RORE) (AID 2282959). As to conditions: HepG2 Attagene cis-factorial RORE reporter, mRNA; actives raise or lower the signal. The method in brief:
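Fluorescence intensity of reporter-specific cDNA fragments, separated by capillary electrophoresis, gives the signal. Source: HepG2 liver cells transiently transfected with cis-element reporters and exposed 24 h; DMSO-normalized bidirectional fit.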

A short description of assay [4]: ATG_Sox_CIS: Attagene CIS-FACTORIAL HepG2 Assay for human SRY-box transcription factor (SOX) (AID 2282960). As to conditions: HepG2 Attagene cis-factorial SOX reporter, mRNA; actives raise or lower the signal. An outline of the steps:
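After 24 h of chemical treatment, transfected HepG2 reporter cells are lysed for total RNA. Transcript levels come from RT-PCR with labelled primer extension and capillary electrophoresis, analysed bidirectionally versus DMSO.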

Assay [5] addresses Transcription factor Sp1 (Homo sapiens) (UniProt P08047). Nature of the assay: ATG_Sp1_CIS: Attagene CIS-FACTORIAL HepG2 Assay for human Specificity Protein 1 (Sp1) (AID 2282961). The settings on record: HepG2 Sp1 cis-reporter transcription, actives raise or lower the signal. An outline of the steps: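 Sp1-driven reporter mRNA, read as capillary electrophoresis fluorescence after RT-PCR, in transiently transfected HepG2 cells dosed for 24 h; signal change in either direction relative to DMSO.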

Assay [6] is described as follows: ATG_SREBP_CIS: Attagene CIS-FACTORIAL HepG2 Assay for human Sterol Regulatory Element Binding (SREBP) (AID 2282962). The settings on record: HepG2 Attagene cis-factorial SREBP reporter, mRNA; actives raise or lower the signal. The method in brief: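 Readout: fluorescent reporter-transcript peaks resolved by capillary electrophoresis after RT-PCR. Cells were human HepG2 carrying transfected cis-promoter reporter constructs, dosed for 24 h. Gain or loss of signal was fitted against DMSO controls.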

Assay [7] deals with Signal transducer and activator of transcription 3 (Homo sapiens) (UniProt P40763). Nature of the assay: ATG_STAT3_CIS: Attagene CIS-FACTORIAL HepG2 Assay for human Signal Transducer and Activator of Transcription 3 (STAT3) (AID 2282963). The settings on record: HepG2, Attagene cis-factorial STAT3 reporter transcription; actives raise or lower the signal. The method in brief: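 HepG2, MRTU-transfected, 24 h dosing. RNA → RT → PCR → FAM label → HpaI → CE. Bidirectional fit vs DMSO.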
Signal transducer and activator of transcription 3 (Homo sapiens), sequence (P40763 whole entry, looked up): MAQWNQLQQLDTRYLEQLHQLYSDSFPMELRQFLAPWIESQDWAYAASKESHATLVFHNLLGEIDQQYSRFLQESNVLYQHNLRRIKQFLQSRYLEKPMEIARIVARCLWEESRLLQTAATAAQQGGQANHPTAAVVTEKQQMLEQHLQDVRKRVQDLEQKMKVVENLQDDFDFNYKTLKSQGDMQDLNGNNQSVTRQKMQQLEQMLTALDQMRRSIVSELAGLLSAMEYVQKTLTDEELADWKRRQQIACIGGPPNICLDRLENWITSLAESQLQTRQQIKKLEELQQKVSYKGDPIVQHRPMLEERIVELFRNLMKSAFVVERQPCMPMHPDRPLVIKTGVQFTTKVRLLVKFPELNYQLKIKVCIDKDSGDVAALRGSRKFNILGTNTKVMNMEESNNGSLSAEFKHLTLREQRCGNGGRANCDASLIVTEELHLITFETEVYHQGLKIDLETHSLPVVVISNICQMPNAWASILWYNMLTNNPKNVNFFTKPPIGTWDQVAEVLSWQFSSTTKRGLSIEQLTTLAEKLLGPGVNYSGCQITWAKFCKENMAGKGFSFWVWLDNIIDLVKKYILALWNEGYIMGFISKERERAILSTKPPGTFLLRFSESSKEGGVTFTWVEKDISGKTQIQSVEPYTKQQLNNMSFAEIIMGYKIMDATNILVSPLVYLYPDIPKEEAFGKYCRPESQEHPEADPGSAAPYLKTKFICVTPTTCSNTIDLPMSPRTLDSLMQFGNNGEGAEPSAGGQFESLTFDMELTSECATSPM

Assay [8] is described as follows: ATG_TA_CIS: Attagene CIS-FACTORIAL HepG2 Assay for human TA Basal Promoter (AID 2282964). As to conditions: HepG2 Attagene CIS-factorial TA basal promoter reporter; actives raise or lower the signal. An outline of the steps: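 Transfected HepG2, 24 h compound exposure; RNA → RT-PCR → FAM primer extension → HpaI cut → CE fluorescence. Gain/loss-of-signal fitted against DMSO negative control. Background-control readout.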

Assay [9] can be described thus: ATG_TCF_b_cat_CIS: Attagene CIS-FACTORIAL HepG2 Assay for human T-Cell-Factor with beta-catenin (TCF/b-cat) (AID 2282965). As to conditions: HepG2 TCF/beta-catenin cis-reporter transcription, actives raise or lower the signal. An outline of the steps: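 In this cis-format system, transfected HepG2 cells report endogenous transcription factor activity. Readout after 24 h exposure is reporter transcript abundance from RT-PCR and capillary electrophoresis, analysed for gain or loss of signal versus DMSO.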

Values joined by “and” are separate entries in the source; they are usually repeats but may differ in a detail not shown here. Equal entries are not always repeated. Where a structure was tested more than once in an assay, its records may differ in their call. Active and inactive are the calls of the source. How the source made its calls: active means hit-call score of the fitted dose curve at least 0.9, where 1 is the maximum; inactive means score below 0.9.

Transcription factor Sp1 (Homo sapiens), sequence (P08047 whole entry, looked up): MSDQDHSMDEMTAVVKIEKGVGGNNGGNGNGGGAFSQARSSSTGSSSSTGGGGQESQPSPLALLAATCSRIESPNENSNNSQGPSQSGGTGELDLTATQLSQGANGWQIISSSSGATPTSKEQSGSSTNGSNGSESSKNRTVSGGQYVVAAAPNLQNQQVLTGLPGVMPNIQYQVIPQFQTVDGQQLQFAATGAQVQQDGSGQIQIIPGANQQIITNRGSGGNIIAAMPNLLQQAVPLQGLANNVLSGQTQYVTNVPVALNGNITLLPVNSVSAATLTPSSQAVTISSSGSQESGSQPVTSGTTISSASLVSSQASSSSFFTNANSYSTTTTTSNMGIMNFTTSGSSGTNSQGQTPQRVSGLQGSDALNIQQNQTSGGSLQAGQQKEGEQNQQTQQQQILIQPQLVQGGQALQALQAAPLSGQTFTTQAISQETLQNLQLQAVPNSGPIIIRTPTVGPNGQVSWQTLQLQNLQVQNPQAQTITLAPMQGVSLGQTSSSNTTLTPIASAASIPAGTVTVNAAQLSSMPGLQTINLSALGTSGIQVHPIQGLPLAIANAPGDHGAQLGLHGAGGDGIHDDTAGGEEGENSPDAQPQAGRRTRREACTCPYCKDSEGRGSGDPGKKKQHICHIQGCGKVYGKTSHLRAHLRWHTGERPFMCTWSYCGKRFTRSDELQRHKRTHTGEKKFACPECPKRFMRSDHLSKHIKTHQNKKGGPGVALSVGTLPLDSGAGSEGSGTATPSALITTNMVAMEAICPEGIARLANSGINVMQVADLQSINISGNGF

One may read the AC50 as the midpoint of the concentration-response curve, whichever way the signal moves. For the compound `CC#Cc1cc(C)nc(Nc2ccccc2)n1`, the half-maximal activity concentration (AC50) was 26.5 µM (active) in assay [1], 51.6 µM (active) in assay [3], 100 µM (active) in assay [8] and 41.8 µM (active) in assay [9]. Further, the outcome in assay [2], in assay [4], in assay [5], in [6] and in [7] was inactive.
Regarding `Nc1ccc(-c2ccc(N)cc2)cc1`, the compound was called inactive in assay [1], in assay [3], in assay [4], in assay [5], in [6] and in assay [7]. Moreover, the result in assay [8] and in assay [9] was inactive.
With `CCNc1nc(NC(C)C)nc(SC)n1`, in assay [1], the AC50 was 13.5 µM (active). In addition, the result in assay [2], in assay [3], in [4], in assay [5], in [6] and in assay [7] was inactive. Moreover, the compound was called inactive in [8] and in assay [9].
With `c1cc2ccc3cccc4ccc(c1)c2c34`, the AC50 in assay [1] is 8.77 µM (active). Further, the outcome in assay [2], in [3], in [4], in assay [5], in assay [6] and in assay [7] was inactive. In addition, the compound was called inactive in assay [8] and in assay [9].
Take `Cc1cc(-c2ccc(N)c(C)c2)ccc1N`: in assay [1], the AC50 is 46.7 µM (active). Also, the call in assay [1], in [3], in assay [4], in assay [5], in assay [6] and in [7] was inactive. The call in [8] and in [9] was inactive.
With `Cc1ccccc1[N+](=O)[O-]`, the call in [1], in assay [2], in [3], in [4], in assay [5] and in assay [6] was inactive. Also, the result in assay [7], in [8] and in [9] was inactive.
Regarding `CCC(C)(c1ccc(O)cc1)c1ccc(O)cc1`, the AC50 is 1.13 µM (active) [middle of 4 runs] in assay [1]; 59.1 µM (active) and 21.5 µM (active) in assay [3]; 24.4 µM (active) in [5]; 33.4 µM (active) and 41.5 µM (active) and 13.9 µM (active) in assay [6]; 60.7 µM (active) in assay [8]; 39.7 µM (active) and 49.7 µM (active) and 47.8 µM (active) in [9]. The outcome in [3], in assay [4], in [5], in [7], in assay [8] and in assay [9] was inactive.
For the compound `ClC(Cl)=C(c1ccc(Cl)cc1)c1ccc(Cl)cc1`, the AC50 is 4.93 µM (active) [middle of 4 runs] in [1]; 31.7 µM (active) and 78.5 µM (active) and 27.1 µM (active) in assay [2]; 66.7 µM (active) in [4]; 95.5 µM (active) [middle of 4 runs] in [5]; 130 µM (active) and 169 µM (active) in assay [6]. Further, the compound was classed as inactive in [2], in assay [3], in [4], in assay [6], in assay [7] and in [8]. The compound was called inactive in assay [9].
In the case of `Sc1ccccc1`, the AC50 in assay [1] is 25.4 µM (active). In addition, the outcome in [1], in assay [3], in [4], in assay [5], in assay [6] and in [7] was inactive. For the same compound, the compound was called inactive in assay [8] and in assay [9].
With `Oc1c(Cl)c(Cl)c(Cl)c(Cl)c1Cl`, the AC50 was 13.6 µM (active) and 12.2 µM (active) and 5.75 µM (active) in [1]; 24.1 µM (active) and 5.68 µM (active) and 4.77 µM (active) in assay [3]; 23.5 µM (active) and 31.3 µM (active) in assay [4]; 20.7 µM (active) and 27.9 µM (active) and 166 µM (active) in assay [5]; 50 µM (active) and 83.2 µM (active) in assay [6]; 17.1 µM (active) in assay [8]. Moreover, the AC50 in assay [9] is 11.8 µM (active). In addition, the call in [4], in assay [6], in assay [7], in assay [8] and in [9] was inactive.
Consider `CC1=C2C[C@H]3[C@@H](CC=C4C[C@@H](O)CC[C@@]43C)[C@@H]2CC[C@]12O[C@@H]1C[C@H](C)CN[C@H]1[C@H]2C`, for which the call in assay [1], in [2], in [4], in assay [6], in assay [7] and in [9] was inactive. Besides, the AC50 in [3] is 12.9 µM (active); in assay [5], 12.8 µM (active); in assay [8], 12.7 µM (active).
Turning to `CC(c1ccc(O)cc1)(c1ccc(O)cc1)c1ccc(O)cc1`, the AC50 was 0.575 µM (active) in assay [1]; 11.1 µM (active) in [3]; 19.6 µM (active) in assay [5]; 2.64 µM (active) in assay [6]; 17.3 µM (active) in assay [8]; 11.9 µM (active) in assay [9]. Moreover, the result in assay [2], in assay [4] and in [7] was inactive.
On to `O=C(N[C@H]1CN2CCC1CC2)c1cc2ccoc2cn1`, for which the compound was classed as inactive in assay [1], in [2], in assay [3], in [4], in assay [5] and in assay [6]. In addition, the result in assay [7], in assay [8] and in assay [9] was inactive.
As for `CCOP(=S)(OCC)SCSC(C)(C)C`, the AC50 in assay [1] was 7.42 µM (active) and 2.05 µM (active); in assay [6], 100 µM (active) and 73.9 µM (active). Moreover, the outcome in assay [2], in [4], in assay [5], in assay [7], in assay [8] and in assay [9] was inactive.
On to `C[C@]12CCC(=O)C=C1CC[C@@H]1[C@@H]2CC[C@]2(C)C(=O)CC[C@@H]12`, for which the AC50 in assay [1] is 15.2 µM (active) and 27.7 µM (active) and 15.3 µM (active); in assay [6] it was 68.4 µM (active). Further, the outcome in assay [1], in assay [2], in assay [3], in assay [4], in assay [5] and in [6] was inactive. Further, the result in [7], in assay [8] and in assay [9] was inactive.
